The results in this text go back to PubChem BioAssay (EPA / NIEHS).

Molecules are shown by their SMILES. More than one record can exist for a structure, and the calls need not agree. Active and inactive are the calls of the source. Rule for the calls: active = hit-call score of the fitted dose curve at least 0.9, where 1 is the maximum; inactive = score below 0.9.

The assay is described as follows: CCTE_Shafer_MEA_dev_burst_duration_mean: CCTE's Neural Network Formation Assay for Mean Burst Duration, Shafer Lab (AID 2284045).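 For AC50: curve fitted for loss meaning shorter burst duration than DMSO.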 Here is the method: CCTE_Shafer_MEA_dev assay is conducted using Axion Biosystems 48 well microelectrode array (MEA) plates and Maestro recording system. Each well of the MEA plate contains a grid of 16 microelectrodes embedded in the culture surface. Electrically active cells, such as neurons, can be cultured over the electrodes, and electrical activity in these cells can be recorded extracellularly. The spontaneous firing of neurons is captured from each electrode on a microsecond timescale providing both temporally and spatially precise data. […] The CCTE_Shafer_MEA_dev assay uses primary cultures of rat cortical neurons. Recordings are made on days post-plating 5, 7, 9 and 12. As these cultures mature over time, neural networks develop functional activity and form cohesive networks in which electrical activity can be highly coordinated. CCTE_Shafer_MEA_dev_burst_duration_mean is 1 of 19 assay components of the CCTE_Shafer_MEA_dev assay. It measures the average time interval from the first spike (action potential firing) to the last spike in a singe-electrode burst (temporally-clustered group of spikes) during a recording in a microelectrode array (MEA) using Axion Biosystems Maestro 768 channel amplifier with the AxIS adaptive spike detector. The mean burst duration is averaged across the actively bursting electrodes to report a well-mean value. To collapse across multiple recordings made on days post-plating 5, 7, 9 and 12, the trapezoidal area-under-the-curve of the component is calculated.Data from the assay component CCTE_Shafer_MEA_dev_burst_duration_mean was analyzed into 1 assay endpoint. This assay endpoint, CCTE_Shafer_MEA_dev_burst_duration_mean, was analyzed in the negative analysis fitting direction relative to DMSO as the negative control and baseline of activity. Using a type of functional reporter, gain or loss-of-signal activity can be used to understand electrical activity.
On the day prior to culture, each well was coated thoroughly with 150 uL of 0.05% polyethyleneimine (PEI, Sigma Cat P3143) in 50 mM HEPES (Sigma Cat H7523) at a pH of 8. The plate was incubated at 37C for one hour. PEI was rinsed out with 500 uL of sterile water three times. Plates were stored at 4C until the day of culture. This culture was plated at a seeding density of 1.5 x 10^5 cells/well on a 48-well MEA plate, prepared as described above. Cells were administered via a 25 uL media/laminin ([…]; Sigma Cat L2020-1MG) drop directly onto the microelectrode array, as adding the cells with the laminin results in better attachment than pre-coating with laminin. After 2 hours, an additional 475 uL of cortical media was added and the cells returned to the incubator. Exposure starts at day 0 of plating and is continued over twelve days of network development until the experiment is terminated. Cells are fed with fresh medium on DIV 5 and 9, following the recordings on those days. The entire volume of media in the well is exchanged and any vehicle or compound treatment is renewed. Complete details are found in OP-NHEERL/ISTD/SBB/TJS/2015-03-r0 (available on request, email shafer.tim@epa.gov). Measurement of the electrical activity is non-invasive, and recordings can be made from the same plate over multiple different days of the culture. In cortical neurons, this allows for the measurement of extracellular action potentials over the period during which networks form in the MEA plate.
`CN(C)CCOC(c1ccccc1)c1ccccc1`: the compound was classed as inactive.
Usually AC50 stands for the concentration giving half of the maximal activity seen. For `Nc1ccn([C@@H]2O[C@H](CO)[C@@H](O)C2O)c(=O)n1` (some centres not stated), the AC50 is 856 nM (active).
For `O=P(O)(O)CCC(F)(F)C(F)(F)C(F)(F)C(F)(F)C(F)(F)C(F)(F)F`, the call was inactive.
Still for that read-out and setting: as for `O=CC(F)(F)C(F)(F)C(F)(F)C(F)F`, the entry is “inactive”.
`CC(C)c1c(C(=O)Nc2ccccc2)c(-c2ccccc2)c(-c2ccc(F)cc2)n1CC[C@@H](O)C[C@@H](O)CC(=O)O`: the AC50 is 10.5 nM (active).
For `COC(=O)C(F)(F)C(F)(F)C(F)(F)C(F)(F)C(F)(F)F`, the call was inactive.
The same measure, in the same setting: as for `O=C(C=C(O)C(F)(F)F)C(F)(F)F`, the entry is “inactive”.
Regarding `CC(=O)Nc1ccc(O)cc1`, the call was inactive and the concentration at half-maximal activity (AC50) is 22500 nM (active).
As for `O=C(CC(=O)C(F)(F)C(F)(F)C(F)(F)F)c1cccs1`, the result was inactive.
On to `O=C(CCCN1CCC(O)(c2ccc(Cl)cc2)CC1)c1ccc(F)cc1`, for which the concentration at half-maximal activity (AC50) was 1290 nM (active).
Regarding `COC(=O)C(F)(F)C(F)(F)C(F)(F)F`, the compound was classed as inactive.
Consider `O=C1NS(=O)(=O)c2ccccc21`, for which the compound was classed as inactive.
In the case of `CN(Cc1cnc2nc(N)nc(N)c2n1)c1ccc(C(=O)N[C@@H](CCC(=O)O)C(=O)O)cc1`, the AC50 was 72.8 nM (active).
Take `O=C(O)C(F)(F)OC(F)(F)C(F)(F)OC(F)(F)C(F)(F)OC(F)(F)C(F)(F)C(F)(F)C(F)(F)F`: the result was inactive.
On the same count and under the same terms, as for `CN(CCO)S(=O)(=O)C(F)(F)C(F)(F)C(F)(F)C(F)(F)C(F)(F)C(F)(F)C(F)(F)C(F)(F)F`, the entry is “inactive”; as for `O=C(F)C(F)(F)C(F)(F)C(F)(F)C(=O)F`, “inactive”; as for `NC(C(F)(F)F)C(F)(F)F`, “inactive”.
On to `O=P(O)(O)CCC(F)(F)C(F)(F)C(F)(F)C(F)(F)C(F)(F)C(F)(F)C(F)(F)C(F)(F)F`, for which the compound was called inactive.
On the same count and under the same terms, as for `O=CC(F)(F)C(F)(F)C(F)(F)F`, the entry is “inactive”; as for `C=CC(F)(F)C(F)(F)C(F)(F)C(F)(F)F`, “inactive”; as for `O=C(OC(=O)C(F)(F)C(F)(F)F)C(F)(F)C(F)(F)F`, “inactive”.
On the same count and under the same terms, to `OCC(F)(F)C(F)(F)C(F)(F)C(F)(F)C(F)(F)C(F)(F)C(F)(F)C(F)(F)C(F)(F)C(F)(F)C(F)(F)F` belongs “inactive”; to `FC(F)=C(F)C(F)(F)C(F)(F)C(F)(F)C(F)F`, “inactive”.
As for `FCOC(C(F)(F)F)C(F)(F)F`, the call was inactive.
`O=C(O)CCC(F)(F)C(F)(F)C(F)(F)C(F)(F)C(F)(F)F`: the compound was classed as inactive.
As to `O=C(F)C(F)(F)C(F)(F)C(F)(F)C(F)F`, the call was inactive.
